Results taken from PubChem BioAssay (EPA / NIEHS).
Active and inactive are the calls of the source. The calls were made as follows, unless noted: active = hit-call score of the fitted dose curve at least 0.9, where 1 is the maximum; inactive = score below 0.9.

Legend:
[1] = target: Peroxisome proliferator-activated receptor gamma (Homo sapiens) (UniProt P37231); experiment: OT_PPARg_PPARgSRC1_1440: Odyssey Thera (OT) 24-hour Protein-Complementation Assay for Peroxisome Proliferator-activated Receptor Gamma/ SRC-1 Co-activator (AID 2283388; active = hit-call score of the fitted dose curve at least 0.9, where 1 is the maximum)
Procedure, shortened: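 HEK293T cells transiently transfected with PPARg and SRC-1 fused via (Gly4Ser)2 linker to split Venus YFP fragments (IFP1/IFP2) were dosed 24 h; fixed, Draq5-stained, imaged at 488/635 nm; nuclear/cytoplasmic fluorescence ratio scored versus DMSO baseline, gain-of-signal.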

[2] = CEETOX_H295R_11DCORT: CeeTox H295R High-throughput Steroidogenesis Assay for 11-Deoxycortisol (11DCORT) (AID 2283432); conditions: actives raise or lower the signal;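 as to AC50: 11-deoxycortisol secreted into the medium measured by LC-MS/MS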
Procedure, shortened: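 Steroidogenesis in human H295R cells: 48 h chemical exposure after forskolin priming, 11-deoxycortisol measured by LC-MS/MS.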

[3] = CEETOX_H295R_OHPROG: CeeTox H295R High-throughput Steroidogenesis Assay for OH-Progesterone (OHPROG) (AID 2283435); conditions: actives raise or lower the signal;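 as to AC50: 17alpha-hydroxyprogesterone secreted into medium measured by HPLC-MS/MS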
Procedure, shortened: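 Secreted 17alpha-hydroxyprogesterone is read by tandem MS from media of forskolin-primed H295R cells dosed with chemical for 48 h. Activity is fitted in both directions against DMSO baseline; cytotoxic concentrations are re-tested diluted.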

[4] = CEETOX_H295R_ANDR: CeeTox H295R High-throughput Steroidogenesis Assay for Androstenedione (ANDR) (AID 2283436); conditions: actives raise or lower the signal
Procedure, shortened: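 H295R cells, following OECD 456 with minor changes, exposed to chemicals for 48 h. Androstenedione in the medium was quantified by HPLC-MS/MS after MTBE extraction. Fitting was bidirectional versus DMSO; chemicals were diluted until MTT viability was ≥70%.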

[5] = CEETOX_H295R_CORTIC: CeeTox H295R High-throughput Steroidogenesis Assay for Corticosterone (CORTIC) (AID 2283437); conditions: actives raise or lower the signal;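 also: corticosterone secreted into medium quantified by mass spectrometry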
Procedure, shortened: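 H295R adrenal cells prestimulated 48 hours with 10 uM forskolin, then exposed 48 hours to chemical in 0.1% DMSO. Corticosterone in medium measured by HPLC-MS/MS after MTBE extraction; MTT viability in the same wells; bidirectional fit versus DMSO.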

[6] = CEETOX_H295R_CORTISOL: CeeTox H295R High-throughput Steroidogenesis Assay for Cortisol (AID 2283438); conditions: actives raise or lower the signal;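 also: cortisol secreted into medium quantified by LC-MS/MS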
Procedure, shortened: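 Human adrenocortical H295R cells (passage ≤10) received test chemicals for 48 h after forskolin priming. Secreted cortisol was measured by LC-MS/MS.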

[7] = CEETOX_H295R_DOC: CeeTox H295R High-throughput Steroidogenesis Assay for DOC (AID 2283439); conditions: actives raise or lower the signal
Procedure, shortened: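 Secreted DOC was quantified from H295R media by HPLC-MS/MS after 48 h chemical exposure following 48 h forskolin (10 uM) prestimulation. Values were fitted in both directions relative to DMSO, the negative control and baseline.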

[8] = CEETOX_H295R_PROG: CeeTox H295R High-throughput Steroidogenesis Assay for Progesterone (PROG) (AID 2283442); conditions: actives raise or lower the signal;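 as to AC50: human H295R adrenal cells primed with 10 µM forskolin before dosing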
Procedure, shortened: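 H295R human adrenal cells were prestimulated with 10 uM forskolin for 48 h, then exposed to test chemical (0.1% DMSO final) for 48 h. Medium progesterone was MTBE-extracted and quantified by HPLC-MS/MS, with bidirectional fitting against DMSO.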

[9] = CEETOX_H295R_ESTRADIOL: CeeTox H295R High-throughput Steroidogenesis Assay for Estradiol (AID 2283440); conditions: actives raise or lower the signal;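 also: estradiol secreted into medium quantified by LC-MS/MS after dansyl derivatisation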
Procedure, shortened: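 H295R adrenocortical cells were prestimulated with 10 uM forskolin for 48 h, then exposed to test chemical in 0.1% DMSO for 48 h. Medium estradiol was extracted with MTBE, dansyl-derivatized and quantified by HPLC-MS/MS; bidirectional fit versus DMSO.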

[10] = CEETOX_H295R_ESTRONE: CeeTox H295R High-throughput Steroidogenesis Assay for Estrone (AID 2283441); conditions: actives raise or lower the signal;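 also: estrone secreted into medium measured by LC-MS/MS after dansyl derivatization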
Procedure, shortened: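 H295R cells; 48 h forskolin (10 uM) prestimulation; 48 h compound exposure, 0.1% DMSO final. Medium estrone: MTBE extraction, dansyl derivatization, HPLC-MS/MS. Bidirectional fit vs DMSO.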

Chain of Peroxisome proliferator-activated receptor gamma (Homo sapiens) (P37231 whole entry, looked up, the tested form may be a part): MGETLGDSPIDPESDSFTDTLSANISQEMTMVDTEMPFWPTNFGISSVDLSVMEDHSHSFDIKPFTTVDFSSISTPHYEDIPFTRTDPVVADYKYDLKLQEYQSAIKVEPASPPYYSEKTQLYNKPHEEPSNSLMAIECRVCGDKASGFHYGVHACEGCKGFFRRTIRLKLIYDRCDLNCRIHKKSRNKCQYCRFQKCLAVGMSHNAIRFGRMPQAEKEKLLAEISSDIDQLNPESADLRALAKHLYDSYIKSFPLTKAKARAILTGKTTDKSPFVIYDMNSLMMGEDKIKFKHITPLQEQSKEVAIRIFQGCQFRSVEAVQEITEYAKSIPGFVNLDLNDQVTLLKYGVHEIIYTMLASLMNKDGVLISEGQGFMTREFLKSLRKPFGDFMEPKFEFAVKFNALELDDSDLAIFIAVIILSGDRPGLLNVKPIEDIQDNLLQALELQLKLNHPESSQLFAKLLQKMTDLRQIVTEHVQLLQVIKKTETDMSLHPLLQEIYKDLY

With `COc1ccc(C)cc1N` the outcome [1] was “inactive”, the outcome [2] was “inactive” and the AC50 [3] was 19.3 µM (active). The outcome [4] was “inactive”, the AC50 [5] was 74.3 µM (active) and the AC50 [6] was 36.7 µM (active). The outcome [7] was “inactive” and the AC50 [8] was 33.2 µM (active).

In the case of `Nc1ccccc1N`, the outcome [1] is reported as “inactive”, the outcome [2] is reported as “inactive” and the outcome [3] is reported as “inactive”. The outcome [5] was “inactive”, the outcome [6] was “inactive” and the outcome [7] was “inactive”. The outcome [9] was “inactive”, the outcome [10] was “inactive” and the outcome [8] was “inactive”.

In the case of `C=CCc1ccc(O)c(OC)c1`, the outcome [1] is reported as “inactive”, the outcome [3] is reported as “inactive” and the outcome [8] is reported as “inactive”.

For `NC(=O)Cn1c(=O)cc(CCN2CCN(c3nccc4sccc34)CC2)c2ccc(F)cc21`, the outcome [1] was “inactive”, the AC50 [2] was 27.6 µM (active) and the AC50 [3] was 7.83 µM (active). For the same compound, the AC50 [5] was 4.46 µM (active), the AC50 [6] was 25 µM (active) and the AC50 [7] was 16.9 µM (active). The AC50 [8] was 2.02 µM (active).

In the case of `CN1CCN(Cc2cc(-c3ccc4[nH]c(=O)oc4c3)co2)[C@@H](c2ccc(F)cc2)C1`, the outcome [1] is reported as “inactive”, the outcome [2] is reported as “inactive” and the AC50 [3] is reported as 4.56 µM (active). For the same compound, the outcome [5] was “inactive”, the outcome [6] was “inactive” and the outcome [7] was “inactive”. For the same compound, the outcome [9] was “inactive”, the outcome [10] was “inactive” and the AC50 [8] was 14.1 µM (active).

For `CCCCCCCCCCO`, the outcome [1] was “inactive”.

With `Cc1nc(C)nc(N2C[C@@H](C)N(c3ccnc([C@@H](C)O)n3)[C@@H](C)C2)n1` the outcome [1] was “inactive”, the outcome [2] was “inactive” and the outcome [3] was “inactive”. For the same compound, the outcome [5] was “inactive”, the outcome [6] was “inactive” and the outcome [7] was “inactive”. The outcome [8] was “inactive”.

In the case of `CC(=O)OC/C=C(\C)CCC=C(C)C`, the outcome [1] is reported as “inactive”.

With `Cc1cccc(Nc2cc(Cl)nc(SCC(=O)O)n2)c1C` the outcome [1] was “inactive”, the AC50 [2] was 7.04 µM (active) and the AC50 [3] was 8.61 µM (active). For the same compound, the outcome [4] was “inactive”, the outcome [5] was “inactive” and the outcome [6] was “inactive”. The outcome [7] was “inactive”, the outcome [9] was “inactive” and the outcome [10] was “inactive”. For the same compound, the AC50 [8] was 12.3 µM (active).

In the case of `Cc1ccccc1Cl`, the outcome [1] is reported as “inactive”.

In the case of `Cc1cc(NC(=O)C(=O)O)cc(C)c1Oc1ccc(O)c2c1CCC2`, the outcome [2] is reported as “inactive”, the AC50 [3] is reported as 35 µM (active) and the AC50 [5] is reported as 34.1 µM (active). The outcome [6] was “inactive”, the AC50 [7] was 37.6 µM (active) and the AC50 [8] was 43.2 µM (active).

In the case of `Oc1ccc2ccccc2c1N=Nc1ccccc1`, the outcome [1] is reported as “inactive”, the AC50 [9] is reported as 10.7 µM (active) and the AC50 [10] is reported as 10.1 µM (active).

For `CC1(C)CC(N=C=O)CC(C)(CN=C=O)C1` (centres undefined), the outcome [1] was “inactive”, the outcome [3] was “inactive” and the outcome [8] was “inactive”.

With `Nc1ccc(S(=O)(=O)c2ccc(N)cc2)cc1` the outcome [1] was “inactive”, the AC50 [3] was 30.5 µM (active) and the AC50 [8] was 36.1 µM (active).

In the case of `CCOc1ccc2c(c1)C(C)=CC(C)(C)N2`, the outcome [1] is reported as “inactive”, the AC50 [3] is reported as 2.44 µM (active) and the AC50 [4] is reported as 36.4 µM (active). For the same compound, the AC50 [8] was 16.7 µM (active).

With `Cc1nc(-c2ccc3c(c2)CCN(CCC2CCC(NC(=O)/C=C/c4ccc(F)cc4)CC2)CC3)no1` (centres undefined) the outcome [1] was “inactive”, the AC50 [2] was 0.199 µM (active) and the AC50 [3] was 0.224 µM (active). The AC50 [4] was 0.365 µM (active), the outcome [5] was “inactive” and the outcome [6] was “inactive”. The AC50 [7] was 0.0532 µM (active), the outcome [9] was “inactive” and the outcome [10] was “inactive”. For the same compound, the AC50 [8] was 0.0391 µM (active).

In the case of `C[C@]12C=CC(=O)C=C1CC[C@@H]1[C@@H]2C(=O)C[C@@]2(C)[C@H]1CC[C@]2(O)C(=O)CO`, the outcome [1] is reported as “inactive”, the outcome [3] is reported as “inactive” and the outcome [9] is reported as “inactive”. The outcome [10] was “inactive”.

With `COc1ccc(S(=O)(=O)N2C(=O)[C@@](c3ccccc3OC)(N3C[C@H](O)C[C@H]3C(=O)N(C)C)c3cc(Cl)ccc32)c(OC)c1` the outcome [1] was “inactive”, the outcome [2] was “inactive” and the AC50 [3] was 5.43 µM (active). The outcome [4] was “inactive”, the outcome [5] was “inactive” and the outcome [6] was “inactive”. The outcome [7] was “inactive” and the outcome [8] was “inactive”.

For `COC(=O)c1ccc(O)cc1`, the outcome [1] was “inactive”, the outcome [2] was “inactive” and the AC50 [3] was 45 µM (active). For the same compound, the outcome [5] was “inactive”, the outcome [6] was “inactive” and the outcome [7] was “inactive”. For the same compound, the outcome [9] was “inactive”, the outcome [10] was “inactive” and the AC50 [8] was 50 µM (active).

For `O=C(O)CCCCC(=O)O`, the outcome [1] was “inactive”.

With `COc1ccc2c(c1)c(CC(=O)O)c(C)n2C(=O)c1ccc(Cl)cc1` the outcome [1] was “inactive”, the outcome [2] was “inactive” and the outcome [3] was “inactive”. For the same compound, the outcome [4] was “inactive”, the outcome [5] was “inactive” and the outcome [6] was “inactive”. The outcome [7] was “inactive” and the outcome [8] was “inactive”.

With `Nc1ccc2c(c1)C(=O)c1ccccc1C2=O` the outcome [1] was “inactive”, the outcome [2] was “inactive” and the AC50 [3] was 7.84 µM (active). For the same compound, the AC50 [5] was 4.17 µM (active), the outcome [6] was “inactive” and the outcome [7] was “inactive”. The AC50 [8] was 6.71 µM (active).

For `c1cc(-c2ccncc2)ccn1`, the outcome [1] was “inactive”, the outcome [2] was “inactive” and the outcome [3] was “inactive”. For the same compound, the outcome [5] was “inactive”, the outcome [6] was “inactive” and the outcome [7] was “inactive”. For the same compound, the outcome [9] was “inactive”, the outcome [10] was “inactive” and the outcome [8] was “inactive”.

With `Cc1c(C(=O)O)c(O)cc2c1C(=O)c1c(O)c([C@@H]3O[C@H](CO)[C@@H](O)[C@H](O)[C@H]3O)c(O)c(O)c1C2=O` the outcome [1] was “inactive”, the outcome [2] was “inactive” and the outcome [3] was “inactive”. For the same compound, the outcome [5] was “inactive”, the outcome [6] was “inactive” and the outcome [7] was “inactive”. For the same compound, the outcome [9] was “inactive”, the outcome [10] was “inactive” and the outcome [8] was “inactive”.

In the case of `Oc1ccc2c(c1)OC[C@@H](N1CCC(O)(c3ccc(F)cc3)CC1)[C@H]2O`, the outcome [1] is reported as “inactive”, the outcome [2] is reported as “inactive” and the outcome [3] is reported as “inactive”. The outcome [5] was “inactive”, the outcome [6] was “inactive” and the outcome [7] was “inactive”. The outcome [9] was “inactive”, the outcome [10] was “inactive” and the outcome [8] was “inactive”.

With `Clc1cc(Cl)c(Cl)cc1Cl` the outcome [1] was “inactive”.

In the case of `CC(C)c1ccc(C(=O)N=C(N)N)cc1S(C)(=O)=O`, the outcome [1] is reported as “inactive”.

With `CC=Cc1ccc(O)c(OC)c1` the outcome [1] was “inactive”, the outcome [3] was “inactive” and the outcome [8] was “inactive”.
